From PubChem BioAssay
The source made the active and inactive calls.

How the values were obtained:
[1] = tested on: Plasmodium falciparum Sir2 (PF13_0152, Sir2A); assay: pfSir2 binders on small-molecule microarrays, primary screen, biochemical, small-molecule microarray, 635 nm fluorescence (AID 1098); conditions: small-molecule microarray binding, fluorescence 635 nm; higher = more signal;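 further: score merges spot fluorescence intensity with its signal-to-noise ratio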
[2] = small-molecule microarray binders of probe aDKK1, primary screen, biochemical, biotinylated probe, 635/667 nm fluorescence (AID 1099); conditions: higher = more signal;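 further: score merges 667nm spot fluorescence with signal to noise across triplicate slides; reference of the scale not given here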
[3] = small-molecule microarray binders of probe aCHRDL2, primary screen, biochemical, biotinylated probe, 635/667 nm fluorescence (AID 1100); conditions: higher = more signal
[4] = splicing luciferase reporter signal modulators, primary screen, spliceosome inhibition project, cell-based, HEK293, splice +/- reporter (AID 1101); conditions: luminescence, 24 h, higher = more signal, called active from +8 up or from −8 down;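 further: HEK293 cells carrying a splicing-competent luciferase reporter gene; test concentration not given here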
[5] = target: Fibroblast growth factor 10 (Homo sapiens) (UniProt O15520); assay: FGF10 binders on small-molecule microarrays, primary screen, biochemical, small-molecule microarray, 635 nm fluorescence (AID 1102); conditions: FGF10 binding, fluorescence 635 nm, higher = more signal
Sequence of Fibroblast growth factor 10 (Homo sapiens) (O15520 whole entry, looked up): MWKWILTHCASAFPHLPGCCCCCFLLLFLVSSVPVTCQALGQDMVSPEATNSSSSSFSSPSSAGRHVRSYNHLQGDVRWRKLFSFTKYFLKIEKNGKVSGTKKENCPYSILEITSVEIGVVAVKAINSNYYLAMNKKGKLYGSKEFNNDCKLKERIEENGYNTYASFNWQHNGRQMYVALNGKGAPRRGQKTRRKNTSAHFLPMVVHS

[6] = tested on: glycogen synthase kinase-3 (GSK3A per assay name; protocol says GSK3B); assay: GSK3 binders on small-molecule microarrays, primary screen, biochemical, small-molecule microarray, 635 nm fluorescence, GSK3A (AID 1103); conditions: small-molecule microarray binding, fluorescence 635 nm; higher = more signal; further: the record names both GSK3A and GSK3B
[7] = target: Epidermal growth factor receptor (Homo sapiens) (UniProt P00533); assay: EGFR binders on small-molecule microarrays, primary screen, biochemical, small-molecule microarray, 635 nm fluorescence (AID 1104); conditions: EGFR binding, higher = more signal;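 further: score merges 667 nm emission intensity with spot signal to noise over triplicate slides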
Sequence of Epidermal growth factor receptor (Homo sapiens) (P00533 whole entry, looked up): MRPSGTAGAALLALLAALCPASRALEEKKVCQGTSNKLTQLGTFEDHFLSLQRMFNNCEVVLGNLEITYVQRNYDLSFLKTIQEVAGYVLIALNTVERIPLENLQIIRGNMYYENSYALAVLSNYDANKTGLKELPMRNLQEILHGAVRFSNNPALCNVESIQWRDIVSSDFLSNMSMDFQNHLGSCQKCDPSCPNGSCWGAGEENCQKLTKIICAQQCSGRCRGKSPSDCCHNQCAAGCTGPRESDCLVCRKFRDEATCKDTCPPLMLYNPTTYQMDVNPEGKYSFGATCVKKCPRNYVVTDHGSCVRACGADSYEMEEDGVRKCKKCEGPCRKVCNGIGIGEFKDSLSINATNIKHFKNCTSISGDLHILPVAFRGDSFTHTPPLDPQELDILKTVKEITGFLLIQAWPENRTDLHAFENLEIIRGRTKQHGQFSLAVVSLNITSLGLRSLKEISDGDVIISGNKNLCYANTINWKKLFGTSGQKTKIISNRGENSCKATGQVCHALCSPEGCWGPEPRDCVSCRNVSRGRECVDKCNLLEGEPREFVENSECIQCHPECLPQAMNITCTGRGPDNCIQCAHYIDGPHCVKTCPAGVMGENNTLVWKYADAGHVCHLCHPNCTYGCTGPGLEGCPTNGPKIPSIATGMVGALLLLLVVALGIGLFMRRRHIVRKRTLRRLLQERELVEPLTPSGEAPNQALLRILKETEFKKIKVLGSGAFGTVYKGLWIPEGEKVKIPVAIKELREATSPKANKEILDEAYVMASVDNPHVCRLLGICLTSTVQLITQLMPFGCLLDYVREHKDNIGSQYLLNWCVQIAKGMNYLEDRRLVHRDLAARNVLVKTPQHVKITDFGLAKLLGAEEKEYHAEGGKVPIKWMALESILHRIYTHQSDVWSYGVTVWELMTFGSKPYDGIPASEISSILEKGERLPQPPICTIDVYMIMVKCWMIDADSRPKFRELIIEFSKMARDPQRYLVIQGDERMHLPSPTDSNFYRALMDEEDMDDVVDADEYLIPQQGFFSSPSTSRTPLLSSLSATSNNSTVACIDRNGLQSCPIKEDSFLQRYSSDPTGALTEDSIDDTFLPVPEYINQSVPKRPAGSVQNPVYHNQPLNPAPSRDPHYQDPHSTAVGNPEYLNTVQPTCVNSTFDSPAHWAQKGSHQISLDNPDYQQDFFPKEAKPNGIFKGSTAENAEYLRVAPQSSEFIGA

[8] = target: Follistatin-related protein 3 (Homo sapiens) (UniProt O95633); assay: FSTL3 binders on small-molecule microarrays, primary screen, biochemical, small-molecule microarray, 635 nm fluorescence (AID 1105); conditions: FSTL3 binding, higher = more signal;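 further: score merges emission near 667 nm and signal to noise per printed spot across three slides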
Sequence of Follistatin-related protein 3 (Homo sapiens) (O95633 whole entry, looked up): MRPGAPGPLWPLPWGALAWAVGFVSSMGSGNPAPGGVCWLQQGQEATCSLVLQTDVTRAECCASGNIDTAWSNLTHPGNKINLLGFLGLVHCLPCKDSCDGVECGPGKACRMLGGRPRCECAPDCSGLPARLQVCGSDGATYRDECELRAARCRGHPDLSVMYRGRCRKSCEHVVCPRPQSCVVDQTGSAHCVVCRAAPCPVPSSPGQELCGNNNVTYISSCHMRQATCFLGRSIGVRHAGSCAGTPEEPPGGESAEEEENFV

[9] = target: Dickkopf-related protein 1 (Homo sapiens) (UniProt O94907); assay: DKK1 binders on small-molecule microarrays, primary screen, biochemical, small-molecule microarray, 635 nm fluorescence scan (AID 1106); conditions: DKK1 binding, higher = more signal;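 further: score merges emission near 667 nm with signal to noise over three replicate slides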
Sequence of Dickkopf-related protein 1 (Homo sapiens) (O94907 whole entry, looked up): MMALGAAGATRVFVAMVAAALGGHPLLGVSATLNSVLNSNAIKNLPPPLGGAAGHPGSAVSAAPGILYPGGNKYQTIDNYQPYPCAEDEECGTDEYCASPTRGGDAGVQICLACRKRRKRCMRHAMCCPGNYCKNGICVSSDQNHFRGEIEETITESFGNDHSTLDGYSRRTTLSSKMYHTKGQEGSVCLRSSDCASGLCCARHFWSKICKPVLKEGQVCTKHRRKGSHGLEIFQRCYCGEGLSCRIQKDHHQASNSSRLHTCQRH

[10] = tested on: Inhibin beta A chain (activin A); assay: INHBA (activin A) binders on microarrays, primary screen, biochemical, small-molecule microarray, 635 nm fluorescence scan (AID 1107); conditions: small-molecule microarray binding, higher = more signal;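 further: mouse activin A protein probed at 4.33 µg/mL on printed slides; score merges bound-protein fluorescence near 667 nm with spot signal-to-noise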

SMILES	composite z-score [1]	composite z-score [2]	composite z-score [3]	z-score [4]	composite z-score [5]	composite z-score [6]	composite z-score [7]	composite z-score [8]	composite z-score [9]	composite z-score [10]
CN1C(=O)C2C(C1=O)C1C=C(CCCO)C2C(c2cccs2)N1Cc1cc2c(cc1Br)OCO2 (stereo not given)	0.989	0.738	0.377	-0.139 (inactive)	0.922	1.34	0.424	1.49	0.373	1.51
CC(CO)N1C(=O)[C@@H]2[C@H]3C(=O)OCC=C[C@H]3OC23C=CCN(c2ccc(Cl)cc2)C(=O)[C@@H]13 (stereo not given in full)	1.93	-0.125	0.837	-0.00913 (inactive)	-1.59	-0.501	-2.15	-2.43	-1.92	-3.56
C=CCNC(=O)[C@H]1[C@@H]2C(=O)O[C@@H](c3ccccc3)[C@@H](c3ccccc3)N2[C@@H](c2ccc(O)cc2)[C@]12C(=O)N(C(=O)OCCOC)c1ccc(C#CCC(C(=O)OC)C(=O)OC)cc12	1.37	0.119	0.236	0.173 (inactive)	1.1	1.19	0.564	0.914	0.641	0.23
O=C(N1CCOCC1)[C@@]1(CCS(=O)(=O)c2ccccc2)N=C(c2ccc(OCCCO)cc2)O[C@H]1c1ccccc1	1.64	1.42	1.33	2.21 (inactive)	0.646	1.22	-0.412	0.424	-0.383	0.382
O=C1N(CCS(=O)(=O)c2ccccc2)Cc2ccccc2[C@@H]2OC(c3ccc(OCCCO)cc3)=N[C@]12CCS(=O)(=O)c1ccccc1	1.14	0.846	0.788	-0.42 (inactive)	1.46	1.32	0.89	1.48	1.46	1.22
COCCOC(=O)N1C(=O)[C@@]2(c3cc(C#CC4=CCCCC4)ccc31)[C@H](C(=O)N1CCCCCCC1)[C@H]1C(=O)O[C@H](c3ccccc3)[C@H](c3ccccc3)N1[C@@H]2c1ccc(OCCO)cc1	1.23	0.977	0.734	-0.611 (inactive)	1.03	1.17	0.825	1.23	0.835	1.43
Cc1ccc([C@H]2C(C(=O)O)=C[C@@H](C(C)(C)C)N2S(=O)(=O)c2ccc(C)cc2)cc1	1.03	1.05	1.06	0.0856 (inactive)	1.1	1.31	0.0496	1.17	-0.591	0.265
C=C[C@@H](OC)[C@H](OC(=O)Nc1ccc(OC)cc1)c1ccc(OC)c(O)c1	-1.1	-0.259	0.601	-0.657 (inactive)	-0.818	-0.465	-0.75	-1.11	-0.642	-0.267
CCOC(=O)C1=CCN(S(=O)(=O)c2ccc(C)cc2)C1c1ccccc1 (stereo not given)	0.494	0.129	0.221	-0.377 (inactive)	1.19	0.509	0.204	0.493	0.22	0.867
CCOC(=O)C1=C[C@@H](C(C)(C)C)N(S(=O)(=O)c2ccc(C)cc2)[C@H]1c1ccccc1	0.104	1.44	1.22	1.07 (inactive)	0.982	1.29	0.591	1.26	0.743	0.556
CCCNC(=O)[C@@]1(C)c2ccccc2C(=O)N(Cc2ccccc2)[C@H]1c1ccc(CO)cc1	0.956	0.74	0.963	1.34 (inactive)	0.391	-0.136	-1.54	-0.487	-0.766	-0.765
C=CCC(OC(C)=O)[C@@H]1[C@@H](N(Cc2cccc3ccccc23)C(=O)c2cccc3ccccc23)c2cc(OCCCO)ccc2N1C(=O)c1ccc2ccccc2c1 (stereo not given in full)	-0.131	0.0281	0.0611	-0.888 (inactive)	0.523	-0.0993	0.187	0.423	0.226	1.41
CCCC=C(CCC)[C@@H](NS(=O)(=O)c1cccc2cccnc12)c1ccc(-c2ccccc2)cc1	0.757	0.939	0.75	-0.301 (inactive)	1	1.32	0.355	0.909	-0.345	-0.278
COCCOC(=O)N1C(=O)[C@@]2(c3cc(C#CC4(O)CCCCCC4)ccc31)[C@H](C(=O)N1CCN(c3ncccn3)CC1)[C@H]1C(=O)O[C@H](c3ccccc3)[C@H](c3ccccc3)N1[C@@H]2c1ccccc1OCCO	1.27	-0.0139	-0.113	-0.278 (inactive)	0.864	1.29	0.906	1.29	1.32	0.521
CC(=O)NCCCC[C@@H]1NC(=O)[C@@H]2C[C@H](C(=O)NCCCCCCN)[C@H](c3cccc(OCCO)c3)N2C1=O	1.04	0.504	0.61	0.248 (inactive)	0.906	0.132	-0.556	-0.309	-0.733	0.288
CN(C)C(=O)[C@]1(CCS(=O)(=O)c2ccccc2)N=C(c2ccc(OCCCO)cc2)O[C@@H]1c1ccccc1	1.45	0.483	0.515	-0.621 (inactive)	1.48	1.26	-0.0269	0.552	-0.323	0.82

SMILES	composite z-score [1]	composite z-score [2]	composite z-score [3]	z-score [4]	composite z-score [5]	composite z-score [6]	composite z-score [7]	composite z-score [8]	composite z-score [9]	composite z-score [10]
[N-]=[N+]=Nc1ccccc1C[C@]1(C(=O)NCc2ccccc2)COC(c2ccc(OCCCO)cc2)=N1	1.26	0.187	0.869	0.439 (inactive)	1.16	1.23	-0.404	1.01	-0.537	0.386
[N-]=[N+]=Nc1ccccc1C[C@@]1(C(=O)O)N=C(c2ccc(OCCCO)cc2)O[C@@H]1c1ccccc1N=[N+]=[N-]	1.46	1.16	1.32	-0.469 (inactive)	0.285	1.11	-0.383	0.626	-0.435	1.29
O=C1C[C@@](C(=O)NCc2ccccc2)(c2ccc([N+](=O)[O-])cc2)[C@@H](c2ccc(CO)cc2I)N1CC12CC3CC(CC(C3)C1)C2	1.05	-0.0517	0.214	-0.218 (inactive)	1.31	0.794	0.547	1.44	0.578	-0.0204
Cc1c(NC(=O)/C(C#N)=C/c2ccccc2Cl)c(=O)n(-c2ccccc2)n1C	0.633	-0.258	-0.0592	-0.378 (inactive)	0.185	-0.046	0.139	0.361	0.491	0.395
COc1ccc(CCNC(=O)[C@@]2(Cc3ccccc3I)c3ccccc3C(=O)N(Cc3ccccc3Cl)[C@H]2c2ccc(CO)cc2)cc1	1.79	0.316	0.646	-1.55 (inactive)	0.202	-0.181	-0.662	-0.407	-0.735	0.0137
CC(C)(C)OC(=O)CC[C@]12N=C(c3ccc(OCCCO)cc3)O[C@H]1c1ccccc1N(Cc1ccccc1)C2=O	0.907	0.492	0.462	-0.601 (inactive)	1.18	1.26	-0.0167	0.483	0.168	0.777
CC(C)[C@H]1NC(=O)[C@@]23C(=O)N[C@@H](Cc4ccccc4)C2[C@H](C)[C@@]2(C)O[C@H]2C3/C=C/CCC/C=C/CNC(=O)[C@H](Cc2ccccc2)NC1=O (stereo not given in full)	1.39	-0.339	-0.32	0.286 (inactive)	0.106	0.291	-0.023	0.0435	0.147	0.943
CCCCNC(=O)c1ccc(C#C[Si](C(C)C)(C(C)C)C(C)C)c(OC(C)=O)c1	0.28	-0.0188	-0.539	-0.831 (inactive)	0.832	0.807	1.36	1.49	0.784	1.59
COc1cc(CO)cc(I)c1O[C@H]1C=C(C(=O)NCCO)C[C@@H](NCC2CCCCC2)[C@@H]1O	0.587	-0.155	-0.103	-0.47 (inactive)	0.536	0.0102	0.151	0.607	0.502	0.328
CC(=O)N1CC(C(O)C2C=CC3C(=O)NC(=O)C3N2Nc2ccc(Cl)cc2Cl)c2ccccc21 (stereo not given)	0.669	1.95	1.07	0.622 (inactive)	0.693	-0.28	-0.105	0.797	0.0106	1.19
CCc1cccc(NC(=O)O[C@H]2[C@H](OC(=O)Nc3ccccc3)[C@H](OC(=O)Nc3ccccc3)[C@@H](OC)O[C@@H]2CO)c1	1.41	0.22	0.55	-0.376 (inactive)	1.51	1.24	-0.0045	0.833	-0.186	0.444
Nc1cc(Br)ccc1C(=O)O	-0.0113	0.149	-0.155	-0.00991 (inactive)	0.339	0.285	0.029	0.111	0.241	0.0301
C=C(/C(=C/C[C@@H](OC(=O)c1ccncc1)c1cccc(OCCO)c1)c1cnc2ccccc2c1)C(C)C	0.198	0.0215	0.415	-0.537 (inactive)	1.5	1.18	0.922	1.51	0.858	1.52
O=c1cccc(-c2ccco2)o1	1.28	-0.148	-0.617	0.935 (inactive)	0.955	0.829	0.693	1.02	1.16	1.24
COCCOC(=O)N1C(=O)[C@@]2(c3cc(C#CCCO)ccc31)[C@H](C(=O)N1CCCCCCC1)[C@H]1C(=O)O[C@H](c3ccccc3)[C@H](c3ccccc3)N1[C@@H]2c1ccccc1OCCO	1.24	2.67	1.6	-0.0434 (inactive)	0.663	1.35	1.31	1.58	1.43	1.86
